# From PMC8384837, “Expanding the binding specificity for RNA recognition by a PUF domain”
# Where a chain is given by its changes, count along the chain named.
# Legend:
# Experiment in all cases: yeast three-hybrid, YBZ-1, SC-Leu-His + 0.5 mM 3-AT, 4 days
# Conditions in all cases: tags: N-Gal4 AD-HA kept; label: inside an RPR1-promoter hybrid RNA with tandem MS2 sites; ssRNA
# PUM1 PUF domain R1-RWQ = PUM1 PUF domain R1-RWQ (Homo sapiens, UniProt Q14671 828-1176, S863R;R864W)
# How it was run: (§1)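 Pumilio-1 PUF domain libraries, randomized (NNK) at the three base-contacting residues of each repeat, were co-expressed with matching RNA elements from a centromeric plasmid in strain YBZ-1 (LexA–MS2 coat fusion, HIS3 reporter). Transformants were plated on SC-Leu (input) and SC-Leu-His + 0.5 mM 3-AT (selection) for four days, and repeat regions were PCR-amplified and Illumina-sequenced. The interaction score is the log2 change in variant frequency from input to selection, with pseudocount 1 where absent.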
# PUM1 PUF domain R1-NLV = PUM1 PUF domain R1-NLV (Homo sapiens, UniProt Q14671 828-1176, S863N;R864L;Q867V)
# How it was run: as §1
# PUM1 PUF domain R2-IWE = PUM1 PUF domain R2-IWE (Homo sapiens, UniProt Q14671 828-1176, N899I;Y900W;Q903E)
# How it was run: as §1
# PUM1 PUF domain R4-TRT = PUM1 PUF domain R4-TRT (Homo sapiens, UniProt Q14671 828-1176, N971T;H972R;Q975T)
# How it was run: as §1
# PUM1 PUF domain R3-AFG = PUM1 PUF domain R3-AFG (Homo sapiens, UniProt Q14671 828-1176, C935A;R936F;Q939G)
# How it was run: as §1
# PUM1 PUF domain R4-ARA = PUM1 PUF domain R4-ARA (Homo sapiens, UniProt Q14671 828-1176, N971A;H972R;Q975A)
# How it was run: as §1
# PUM1 PUF domain R5-CSR = PUM1 PUF domain R5-CSR (Homo sapiens, UniProt Q14671 828-1176, R1008S;Q1011R)
# How it was run: as §1
# PUM1 PUF domain R8-PRR = PUM1 PUF domain R8-PRR (Homo sapiens, UniProt Q14671 828-1176, N1122P;Y1123R;Q1126R)
# How it was run: as §1
# PUM1 PUF domain R3-EWL = PUM1 PUF domain R3-EWL (Homo sapiens, UniProt Q14671 828-1176, C935E;R936W;Q939L)
# How it was run: as §1
# PUM1 PUF domain R5-GIR = PUM1 PUF domain R5-GIR (Homo sapiens, UniProt Q14671 828-1176, C1007G;R1008I;Q1011R)
# How it was run: as §1
# PUM1 PUF domain R6-TFK = target: T1, PUM1 PUF domain R6-TFK (Homo sapiens, UniProt Q14671 828-1176, N1043T;Y1044F;Q1047K)
# T1 sequence: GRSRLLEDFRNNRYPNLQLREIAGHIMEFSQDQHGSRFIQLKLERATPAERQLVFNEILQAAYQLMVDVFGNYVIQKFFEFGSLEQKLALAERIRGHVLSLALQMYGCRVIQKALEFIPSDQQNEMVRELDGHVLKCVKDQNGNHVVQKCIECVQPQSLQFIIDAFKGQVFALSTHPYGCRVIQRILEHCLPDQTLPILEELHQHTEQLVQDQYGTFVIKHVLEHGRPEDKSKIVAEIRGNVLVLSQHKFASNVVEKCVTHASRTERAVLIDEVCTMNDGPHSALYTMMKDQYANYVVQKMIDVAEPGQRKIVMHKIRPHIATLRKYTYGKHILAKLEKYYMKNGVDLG
# How it was run: as §1
# PUM1 PUF domain R6-HFF = target: T2, PUM1 PUF domain R6-HFF (Homo sapiens, UniProt Q14671 828-1176, N1043H;Y1044F;Q1047F)
# T2 sequence: T1 sequence with T216H, K220F
# How it was run: as §1
# PUM1 PUF domain R4-VLY = PUM1 PUF domain R4-VLY (Homo sapiens, UniProt Q14671 828-1176, N971V;H972L;Q975Y)
# How it was run: as §1
# PUM1 PUF domain R5-RQW = PUM1 PUF domain R5-RQW (Homo sapiens, UniProt Q14671 828-1176, C1007R;R1008Q;Q1011W)
# How it was run: as §1
sequence,measurement,setting,value
GGCUAGAACUAGUGGAUCCCCCGGCGCCCGGCGGCUCGAGCCCGGGUAAGUGUAAAUUGUCUGCAUGCCGCCGGGCGCCAUGCCUGCAGGUCGACUCUAGAAAACAUG,binding signal,PUM1 PUF domain R1-RWQ,7.23 log2 enrichment (interaction score)
same,binding signal,PUM1 PUF domain R1-NLV,2.72 log2 enrichment (interaction score)
GGCUAGAACUAGUGGAUCCCCCGGCGCCCGGCGGCUCGAGCCCGGGUAAGUGUAAAAAGUCUGCAUGCCGCCGGGCGCCAUGCCUGCAGGUCGACUCUAGAAAACAUG,binding signal,PUM1 PUF domain R2-IWE,4.65 log2 enrichment (interaction score)
GGCUAGAACUAGUGGAUCCCCCGGCGCCCGGCGGCUCGAGCCCGGGUAAGUGUAAAUAGUCUGCAUGCCGCCGGGCGCCAUGCCUGCAGGUCGACUCUAGAAAACAUG,binding signal,PUM1 PUF domain R4-TRT,2.59 log2 enrichment (interaction score)
same,binding signal,PUM1 PUF domain R3-AFG,3.62 log2 enrichment (interaction score)
same,binding signal,PUM1 PUF domain R4-ARA,3.7 log2 enrichment (interaction score)
same,binding signal,PUM1 PUF domain R5-CSR,1.42 log2 enrichment (interaction score)
same,binding signal,PUM1 PUF domain R8-PRR,3.57 log2 enrichment (interaction score)
same,binding signal,PUM1 PUF domain R3-EWL,5.03 log2 enrichment (interaction score)
same,binding signal,PUM1 PUF domain R5-GIR,2.43 log2 enrichment (interaction score)
same,binding signal,PUM1 PUF domain R6-TFK,7.02 log2 enrichment (interaction score)
same,binding signal,PUM1 PUF domain R6-HFF,4.43 log2 enrichment (interaction score)
same,binding signal,PUM1 PUF domain R4-VLY,4.53 log2 enrichment (interaction score)
GGCUAGAACUAGUGGAUCCCCCGGCGCCCGGCGGCUCGAGCCCGGGUAAGUGUAUAUAGUCUGCAUGCCGCCGGGCGCCAUGCCUGCAGGUCGACUCUAGAAAACAUG,binding signal,PUM1 PUF domain R4-ARA,1.69 log2 enrichment (interaction score)
GGCUAGAACUAGUGGAUCCCCCGGCGCCCGGCGGCUCGAGCCCGGGUAAGUGUUAAUAGUCUGCAUGCCGCCGGGCGCCAUGCCUGCAGGUCGACUCUAGAAAACAUG,binding signal,PUM1 PUF domain R5-RQW,2.23 log2 enrichment (interaction score)
same,binding signal,PUM1 PUF domain R5-GIR,1.6 log2 enrichment (interaction score)
